According to PubChem BioAssay (NCI):
About 79,000 compounds went through this panel and 15% of them were active in at least one assay; those are over-represented in the sample as a whole. Activity calls are given as the source filed them. Rule as the data show it: active = growth inhibition above about 70%; inactive = the rest.

Tests used:
[1] = NCI Yeast Anticancer Drug Screen. Data for the rad52 strain (AID 147);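 also: 0% = growth of vehicle-treated control cultures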; details: S. cerevisiae rad52 mutant growth inhibition, active compounds read high
In short: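 Growth of repair-deficient yeast cells was compared between compound-treated and vehicle-treated cultures to give percent inhibition.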

[2] = NCI Yeast Anticancer Drug Screen. Data for the wt1 strain (AID 149);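 also: 0% = growth of vehicle-treated wt1 cultures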; details: S. cerevisiae wt1 strain (SPY 50644) growth inhibition, active compounds read high
In short: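 Compounds are added to wt1 yeast cultures. Growth is then measured. Inhibition is expressed relative to vehicle-treated controls.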

[3] = NCI Yeast Anticancer Drug Screen. Data for the rad50EPP+ strain (AID 151);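 also: 0% = growth of vehicle-treated control cultures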; details: S. cerevisiae rad50 mutant strain, active compounds read high
In short: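 Measured: growth inhibition of rad50EPP+ yeast. Reference: vehicle-treated controls. Screen uses strains with defined genetic alterations in DNA damage repair or cell cycle control.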

[4] = NCI Yeast Anticancer Drug Screen. Data for the mgt1 strain (AID 153); details: S. cerevisiae mgt1 mutant growth inhibition, active compounds read high
In short: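 Compounds were applied to mgt1 mutant yeast, and growth was then compared against vehicle-treated control cultures to give percent inhibition.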

[5] = NCI Yeast Anticancer Drug Screen. Data for the rad50 strain (AID 155);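 also: 0% = growth of vehicle-only cultures of the same strain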; details: S. cerevisiae rad50 strain growth inhibition, active compounds read high
In short: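 Inhibition values express reduced yeast growth in compound-treated cultures relative to vehicle-treated controls.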

[6] = NCI Yeast Anticancer Drug Screen. Data for the mec2-1 strain (AID 157); details: S. cerevisiae mec2-1 strain, active compounds read high
In short: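 Compounds were applied to mec2-1 yeast cells. Their growth was then compared with that of vehicle-treated cultures to give growth inhibition.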

[7] = NCI Yeast Anticancer Drug Screen. Data for the rad14 strain (AID 159);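 also: 0% = growth of vehicle-treated control cultures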; details: S. cerevisiae rad14 strain growth inhibition, active compounds read high
In short: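 A mutant yeast strain defective in DNA damage repair is treated with compound; inhibition of its growth is scored against untreated, vehicle-exposed cultures.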

[8] = NCI Yeast Anticancer Drug Screen. Data for the sgs1 mgt1 strain (AID 161);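 also: 0% = growth of cultures given vehicle only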; details: S. cerevisiae sgs1 mgt1 strain, active compounds read high
In short: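 Growth of a repair-deficient yeast mutant was monitored after compound treatment and expressed as inhibition relative to vehicle-treated cultures.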

[9] = NCI Yeast Anticancer Drug Screen. Data for the CLN2oe strain (AID 163);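 also: 0% = growth of vehicle-only control cultures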; details: S. cerevisiae CLN2oe strain, active compounds read high
In short: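 Cells of an engineered yeast line with disturbed cell-cycle regulation are treated with compound. Inhibition of growth is then calculated relative to the vehicle-treated reference.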

[10] = NCI Yeast Anticancer Drug Screen. Data for the cln2 rad14 strain (AID 165);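 also: 0% = growth equal to vehicle treated cultures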; details: S. cerevisiae cln2 rad14 strain, active compounds read high
In short: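 Strain: cln2 rad14 yeast, altered in cell cycle control and DNA damage repair. Read-out: growth inhibition vs vehicle.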

[11] = NCI Yeast Anticancer Drug Screen. Data for the bub3 strain (AID 167); details: S. cerevisiae bub3 mutant strain, active compounds read high
In short: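 Steps: expose the mutant yeast strain to compound; grow alongside vehicle-treated cultures; measure growth; express inhibition against the vehicle cultures.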

[12] = NCI Yeast Anticancer Drug Screen. Data for the wt2 strain (AID 169);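 also: 0% = growth of vehicle-treated yeast cultures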; details: S. cerevisiae wt2 strain growth inhibition, active compounds read high
In short: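 Growth of compound-treated yeast is measured and expressed as inhibition relative to vehicle-only controls.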

[13] = NCI Yeast Anticancer Drug Screen. Data for the mlh1 strain (AID 171);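 also: 0% = growth of vehicle-treated control cultures of the same strain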; details: S. cerevisiae mlh1 strain growth inhibition, active compounds read high
In short: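 Test agents were incubated with yeast bearing a defined DNA damage repair or cell cycle control alteration; values are growth inhibition normalised to vehicle-treated cultures.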

[14] = NCI Yeast Anticancer Drug Screen. Data for the mlh1 rad18 strain (AID 175); details: S. cerevisiae mlh1 rad18 strain growth inhibition, active compounds read high
In short: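 A repair-deficient yeast strain is exposed to test compound, and growth is scored relative to vehicle-treated controls.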

[15] = NCI Yeast Anticancer Drug Screen. Data for the rad18 strain (AID 177); details: S. cerevisiae rad18 mutant growth inhibition, active compounds read high
In short: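 DNA-repair-defective yeast; compound treatment; growth inhibition scored against vehicle.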

[16] = at 5.0 µM (retest, dose inferred, filed as 0.5)
[17] = at 50.0 µM (retest, dose inferred, filed as 5.0)

Measured: growth inhibition

COc1ccc(/C=C(/C)[N+](=O)[O-])cc1
active: [1]; at 11.0 µM 81% | [1]; at 33.0 µM 95% | [1]; at 100.0 µM 99% | [2]; at 33.0 µM 72% | [2]; at 100.0 µM 99% | [3]; at 3.7 µM 83% | [3]; at 11.0 µM 94% | [3]; at 33.0 µM 97% | [3]; at 100.0 µM 99% | [4]; at 33.0 µM 80% | [4]; at 100.0 µM 99% | [5]; at 11.0 µM 79% | [5]; at 33.0 µM 94% | [5]; [17] 94% | [5]; at 50.0 µM 80.3% | [5]; at 100.0 µM 99% | [6]; at 33.0 µM 78% | [6]; [17] 98% | [6]; at 50.0 µM 90.3% | [6]; at 100.0 µM 99% | [7]; at 100.0 µM 99% | [8]; [17] 85% | [8]; at 50.0 µM 87.8% | [9]; at 33.0 µM 71% | [9]; at 100.0 µM 99% | [10]; [17] 94% | [11]; at 33.0 µM 93% | [11]; [17] 99% | [11]; at 50.0 µM 90.8% | [11]; at 100.0 µM 98% | [12]; at 100.0 µM 99% | [13]; at 33.0 µM 97% | [13]; at 100.0 µM 99% | [14]; [17] 99% | [14]; at 50.0 µM 81.5% | [15]; at 100.0 µM 99%
inactive: [1]; at 1.2 µM 8% | [1]; at 3.7 µM 36% | [2]; at 1.2 µM -28% | [2]; at 3.7 µM -21% | [2]; at 11.0 µM -18% | [3]; at 1.2 µM 57% | [4]; at 1.2 µM -22% | [4]; at 3.7 µM -17% | [4]; at 11.0 µM 0% | [5]; at 1.2 µM -10% | [5]; at 3.7 µM 23% | [5]; [16] 49% | [6]; at 1.2 µM -44% | [6]; at 3.7 µM -51% | [6]; [16] 16% | [6]; at 11.0 µM -34% | [7]; at 1.2 µM -20% | [7]; at 3.7 µM -25% | [7]; at 11.0 µM -24% | [7]; at 33.0 µM 69% | [8]; [16] 28% | [9]; at 1.2 µM -3% | [9]; at 3.7 µM -10% | [9]; at 11.0 µM -9% | [10]; [16] 37% | [10]; at 50.0 µM 60% | [11]; at 1.2 µM -27% | [11]; at 3.7 µM -28% | [11]; [16] 28% | [11]; at 11.0 µM -6% | [12]; at 1.2 µM -5% | [12]; at 3.7 µM -4% | [12]; at 11.0 µM -1% | [12]; at 33.0 µM 59% | [13]; at 1.2 µM -12% | [13]; at 3.7 µM -16% | [13]; at 11.0 µM -2% | [14]; [16] 22% | [15]; at 1.2 µM -14% | [15]; at 3.7 µM -8% | [15]; at 11.0 µM -17% | [15]; at 33.0 µM 42%

CCOC(=O)C1([Se]c2ccccc2)CCCC1=O (stereo not drawn)
active: [1]; at 100.0 µM 92% | [2]; at 100.0 µM 91% | [3]; at 33.0 µM 87% | [3]; at 100.0 µM 96% | [4]; at 100.0 µM 85% | [5]; at 50.0 µM 84.2% | [5]; at 100.0 µM 92%
inactive: [1]; at 1.2 µM 11% | [1]; at 3.7 µM 28% | [1]; at 11.0 µM 40% | [1]; at 33.0 µM 53% | [2]; at 1.2 µM 16% | [2]; at 3.7 µM 19% | [2]; at 11.0 µM 24% | [2]; at 33.0 µM 50% | [3]; at 1.2 µM -7% | [3]; at 3.7 µM 14% | [3]; at 11.0 µM 44% | [4]; at 1.2 µM -4% | [4]; at 3.7 µM -5% | [4]; at 11.0 µM 4% | [4]; at 33.0 µM 32% | [5]; at 1.2 µM 17% | [5]; at 3.7 µM 15% | [5]; [16] 16% | [5]; at 11.0 µM 23% | [5]; at 33.0 µM 44% | [5]; [17] 63% | [6]; at 1.2 µM 1% | [6]; at 3.7 µM -6%
